The record followed here is PubChem BioAssay (EPA / NIEHS).

For assay [1], the target named is Paired box protein Pax-6 (Homo sapiens) (UniProt P26367). As to the kind of experiment: ATG_Pax6_CIS: Attagene CIS-FACTORIAL HepG2 Assay for human Paired Box 6 (PAX6) (AID 2282956). Conditions: HepG2 CIS-FACTORIAL PAX6 reporter transcription, RNA readout; actives raise or lower the signal. In a few lines:
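Multiplexed cis-reporter HepG2 system; 24 h treatment; reporter mRNA read by RT-PCR/CE fluorescence; bidirectional fit vs DMSO.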

A short description of assay [2]: ATG_PXRE_CIS: Attagene CIS-FACTORIAL HepG2 Assay for human Pregnane X Receptor Element (PXRE) (AID 2282957). To be noted: HepG2 Attagene CIS-FACTORIAL PXRE reporter, mRNA; actives raise or lower the signal. The method, boiled down: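 HepG2 cells transiently transfected with cis-regulated multiple reporter transcription units; endogenous factor activity measured as reporter mRNA 24 h after dosing. RT-PCR, fluorescent primer extension, HpaI digestion, capillary electrophoresis; bidirectional fit versus DMSO baseline.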

Assay [3] is described as follows: ATG_PPRE_CIS: Attagene CIS-FACTORIAL HepG2 Assay for human Peroxisome Proliferator-activated Response Element (PPRE) (AID 2282958). To be noted: HepG2 PPRE cis-element reporter, Attagene transcription factor profiling; actives raise or lower the signal. The method, boiled down: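 In this cell-based multiplex, a PPRE cis element drives a reporter sequence in transiently transfected HepG2 cells. Following 24 h treatment, labeled cDNA amplicons are sized and quantified by capillary electrophoresis, with DMSO defining baseline.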

Assay [4] in a line: ATG_RORE_CIS: Attagene CIS-FACTORIAL HepG2 Assay for human RAR-related Orphan Receptor Element (RORE) (AID 2282959). To be noted: HepG2 Attagene cis-factorial RORE reporter, mRNA; actives raise or lower the signal. The method, boiled down: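 Endogenous factor activity at a cis response element is read as reporter transcript levels in HepG2 cells, 24 h post-dose. Transcripts are quantified by RT-PCR with capillary electrophoresis, and data fitted in both directions against DMSO.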

Assay [5] in a line: ATG_Sox_CIS: Attagene CIS-FACTORIAL HepG2 Assay for human SRY-box transcription factor (SOX) (AID 2282960). Conditions: HepG2 Attagene cis-factorial SOX reporter, mRNA; actives raise or lower the signal. The method, boiled down: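 Measures mRNA induction of a SOX1-associated reporter in HepG2 after 24 h dosing. Fluorescently labelled RT-PCR fragments are separated by capillary electrophoresis, and gain or loss relative to DMSO control is fitted.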

Assay [6] concerns the target Transcription factor Sp1 (Homo sapiens) (UniProt P08047). As to the kind of experiment: ATG_Sp1_CIS: Attagene CIS-FACTORIAL HepG2 Assay for human Specificity Protein 1 (Sp1) (AID 2282961). Conditions: HepG2 Sp1 cis-reporter transcription, actives raise or lower the signal. In a few lines: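 Cells: HepG2, transiently transfected with cis-regulated multiplexed reporters. Exposure: 24 h. Detection: reporter transcripts amplified, fluorescently labeled, restriction-digested and sized by capillary electrophoresis. Analysis: bidirectional fit relative to DMSO.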

A short description of assay [7]: ATG_SREBP_CIS: Attagene CIS-FACTORIAL HepG2 Assay for human Sterol Regulatory Element Binding (SREBP) (AID 2282962). Conditions: HepG2 Attagene cis-factorial SREBP reporter, mRNA; actives raise or lower the signal. The method, boiled down:
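mRNA induction of transfected cis-promoter reporters in HepG2 cells, 24 h post-dose. Detection: RT-PCR with 6-FAM-labelled products, HpaI digest, capillary electrophoresis. DMSO served as negative control and baseline.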

Assay [8] deals with Signal transducer and activator of transcription 3 (Homo sapiens) (UniProt P40763). As to the kind of experiment: ATG_STAT3_CIS: Attagene CIS-FACTORIAL HepG2 Assay for human Signal Transducer and Activator of Transcription 3 (STAT3) (AID 2282963). To be noted: HepG2, Attagene cis-factorial STAT3 reporter transcription; actives raise or lower the signal. In a few lines: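 Endogenous STAT3-responsive cis-element activity was read in transiently transfected HepG2 cells after 24 h treatment. Reporter transcripts were quantified via RT-PCR and capillary electrophoresis, with DMSO as negative control and bidirectional curve fitting.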

A short description of assay [9]: ATG_TA_CIS: Attagene CIS-FACTORIAL HepG2 Assay for human TA Basal Promoter (AID 2282964). To be noted: HepG2 Attagene CIS-factorial TA basal promoter reporter; actives raise or lower the signal. In a few lines: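 Steps: transfect HepG2 with MRTUs; dose 24 h; isolate RNA, DNase-treat, reverse-transcribe; PCR and FAM-label reporter cDNA; digest with HpaI 2h at 37 C; run capillary electrophoresis. Activity fitted both directions against DMSO.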

A short description of assay [10]: ATG_TCF_b_cat_CIS: Attagene CIS-FACTORIAL HepG2 Assay for human T-Cell-Factor with beta-catenin (TCF/b-cat) (AID 2282965). To be noted: HepG2 TCF/beta-catenin cis-reporter transcription, actives raise or lower the signal. The method, boiled down: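 Endogenous TCF/LEF activity read as reporter transcript level via RT-PCR and capillary electrophoresis fluorescence in transfected HepG2, 24 h exposure; gain or loss of signal fitted against DMSO controls.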

Assay [11] can be described thus: ATG_TAL_CIS: Attagene CIS-FACTORIAL HepG2 Assay for human TAL Basal Promoter (AID 2282966).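 Further: background control endpoint measuring basal TAL promoter reporter mRNA not a specific factor.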 Conditions: HepG2 Attagene cis-factorial TAL promoter reporter; actives raise or lower the signal. In a few lines:
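HepG2 cells were transiently transfected with promoter-driven multiplexed reporter units and dosed for 24 h. Reporter mRNA was measured by RT-PCR with capillary electrophoresis fluorescence; bidirectional fits used DMSO as baseline, serving as a background control.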

A short description of assay [12]: ATG_TGFb_CIS: Attagene CIS-FACTORIAL HepG2 Assay for human Transforming Growth Factor (TGF) (AID 2282967). To be noted: HepG2 Attagene CIS TGFb reporter, mRNA transcription; actives raise or lower the signal. In a few lines: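 Cells were dosed for 24 hours, after which total RNA was reverse-transcribed and reporter sequences amplified, labeled and sized by capillary electrophoresis. Activity was fitted in both directions against DMSO.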

Assay [13] can be described thus: ATG_VDRE_CIS: Attagene CIS-FACTORIAL HepG2 Assay for human Vitamin D Receptor Element (VDRE) (AID 2282968). To be noted: HepG2 VDRE cis-reporter transcription, actives raise or lower the signal. The method, boiled down:
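Reporter mRNA induction, quantified by capillary electrophoresis of fluorescently labelled RT-PCR products, was read 24 h after dosing HepG2 cells carrying transiently transfected cis-regulated reporter units; gain or loss relative to DMSO.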

Assay [14] addresses Estrogen receptor (Homo sapiens) (UniProt P03372). As to the kind of experiment: ATG_ERa_TRANS: Attagene TRANS-FACTORIAL HepG2 Assay for human Estrogen Receptor alpha (ERa) (AID 2282970; active means hit-call score of the fitted dose curve at least 0.9, where 1 is the maximum). To be noted: HepG2 Attagene TRANS ERa GAL4 reporter, mRNA. The method, boiled down:
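HepG2 cells transiently transfected with multiplexed GAL4-UAS reporter units; ERa activity read via exogenous chimeric NR-Gal4 protein. After 24 hour compound exposure, reporter mRNA measured by RT-PCR with 6-FAM labelling and capillary electrophoresis; gain-of-signal fitted relative to DMSO.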

Assay [15] addresses Steroid hormone receptor ERR1 (Homo sapiens) (UniProt P11474). As to the kind of experiment: ATG_ERRa_TRANS: Attagene TRANS-FACTORIAL HepG2 Assay for human Estrogen-Related Receptor alpha (ERRa) (AID 2282971; active means hit-call score of the fitted dose curve at least 0.9, where 1 is the maximum). Conditions: HepG2 Attagene TRANS reporter, ERRa transactivation. In a few lines: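 HepG2 cells transiently transfected with multiplexed GAL4-UAS reporter units reading chimeric ERRa-Gal4 activity; 24 h compound exposure. Reporter mRNA measured by RT-PCR, 6-FAM labelling, HpaI digest and capillary electrophoresis; gain of signal fitted versus DMSO baseline.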

The target of assay [16] is X-box-binding protein 1 (Homo sapiens) (UniProt P17861). As to the kind of experiment: ATG_Xbp1_CIS: Attagene CIS-FACTORIAL HepG2 Assay for human X-box Binding Protein 1 (XBP1) (AID 2282972). Conditions: HepG2 XBP1 cis-element reporter, Attagene multiplex; actives raise or lower the signal. In a few lines:
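Fluorescence-labelled cDNA fragments from reporter transcripts, separated by capillary electrophoresis, give the signal. Source: HepG2 cells transfected with promoter-driven reporter units, harvested 24 h post-dose. DMSO served as reference for bidirectional curve fitting.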

Assay [17] can be described thus: ATG_M_19_TRANS: Attagene TRANS-FACTORIAL HepG2 Assay for M19 Transcription Factor (Internal Marker) (AID 2282974; active means hit-call score of the fitted dose curve at least 0.9, where 1 is the maximum). To be noted: HepG2 Attagene TRANS-FACTORIAL M19 internal marker reporter. In a few lines:
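Reporter mRNA induction was measured in transfected HepG2 cells 24 h after dosing. Endpoint fitted upward relative to DMSO and serves as a background control within the multiplexed TRANS panel.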

The target in assay [18] is Estrogen-related receptor gamma (Homo sapiens) (UniProt P62508). The assay can be described thus: ATG_ERRg_TRANS: Attagene TRANS-FACTORIAL HepG2 Assay for human Estrogen-Related Receptor gamma (ERRg) (AID 2282977; active means hit-call score of the fitted dose curve at least 0.9, where 1 is the maximum;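 further: hits increase reporter signal over DMSO so potencies reflect activators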). Conditions: HepG2 Attagene TRANS reporter, ERRg transactivation. In a few lines:
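Transfect HepG2 with multiple GAL4-UAS reporter transcription units; dose chemicals 24 h; isolate RNA, reverse-transcribe with oligo(dT), PCR-amplify, label with 6-FAM, digest with HpaI; size fragments by capillary electrophoresis. DMSO serves as negative control.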

For assay [19], the target named is Nuclear receptor subfamily 1 group I member 3 (Homo sapiens) (UniProt Q14994). The assay can be described thus: ATG_CAR_TRANS: Attagene TRANS-FACTORIAL HepG2 Assay for human Constitutive Androstane Receptor (CAR) (AID 2282969; active means hit-call score of the fitted dose curve at least 0.9, where 1 is the maximum;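 further: activators raise reporter mRNA above DMSO so AC50 marks induction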). Conditions: HepG2 Attagene TRANS-FACTORIAL CAR reporter. The method, boiled down: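 Readout is reporter mRNA induction, quantified by fluorescent primer extension and capillary electrophoresis after RT-PCR. Cells were HepG2 transiently carrying chimeric NR-Gal4 constructs with GAL4-UAS reporters, treated for 24 h; activity scored upward from DMSO.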

Assay [20] in a line: ATG_GAL4_TRANS: Attagene TRANS-FACTORIAL HepG2 Assay for GAL4 (Internal Marker) (AID 2282976; active means hit-call score of the fitted dose curve at least 0.9, where 1 is the maximum). To be noted: HepG2 Attagene TRANS GAL4 internal marker reporter. The method, boiled down: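 HepG2 cells transiently transfected with multiplexed GAL4-UAS reporter constructs were dosed for 24 h. Reporter mRNA was measured by RT-PCR, 6-FAM primer extension, HpaI digestion and capillary electrophoresis, and gain of signal was fitted relative to DMSO.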

Values joined by “and” are separate entries in the source; they are usually repeats but may differ in a detail not shown here. Equal values may be shown once. Records with an inconclusive call do not appear. Some compounds were tested as several samples or in several runs, with calls that do not always agree. Active and inactive are the calls of the source. How the source made its calls, unless noted: active means hit-call score of the fitted dose curve at least 0.9, where 1 is the maximum; inactive means score below 0.9.

Chain of Paired box protein Pax-6 (Homo sapiens) (P26367 whole entry, looked up): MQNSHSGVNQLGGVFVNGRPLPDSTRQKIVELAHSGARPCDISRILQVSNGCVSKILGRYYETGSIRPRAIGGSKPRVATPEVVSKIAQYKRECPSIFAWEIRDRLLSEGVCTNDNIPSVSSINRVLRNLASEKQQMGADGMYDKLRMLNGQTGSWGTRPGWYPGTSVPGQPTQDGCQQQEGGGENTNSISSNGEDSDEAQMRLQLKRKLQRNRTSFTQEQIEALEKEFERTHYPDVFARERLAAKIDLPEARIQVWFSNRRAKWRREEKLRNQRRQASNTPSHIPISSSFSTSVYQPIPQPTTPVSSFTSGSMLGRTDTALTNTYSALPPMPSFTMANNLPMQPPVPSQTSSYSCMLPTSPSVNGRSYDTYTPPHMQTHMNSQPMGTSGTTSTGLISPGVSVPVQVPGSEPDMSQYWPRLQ
Chain of Transcription factor Sp1 (Homo sapiens) (P08047 whole entry, looked up): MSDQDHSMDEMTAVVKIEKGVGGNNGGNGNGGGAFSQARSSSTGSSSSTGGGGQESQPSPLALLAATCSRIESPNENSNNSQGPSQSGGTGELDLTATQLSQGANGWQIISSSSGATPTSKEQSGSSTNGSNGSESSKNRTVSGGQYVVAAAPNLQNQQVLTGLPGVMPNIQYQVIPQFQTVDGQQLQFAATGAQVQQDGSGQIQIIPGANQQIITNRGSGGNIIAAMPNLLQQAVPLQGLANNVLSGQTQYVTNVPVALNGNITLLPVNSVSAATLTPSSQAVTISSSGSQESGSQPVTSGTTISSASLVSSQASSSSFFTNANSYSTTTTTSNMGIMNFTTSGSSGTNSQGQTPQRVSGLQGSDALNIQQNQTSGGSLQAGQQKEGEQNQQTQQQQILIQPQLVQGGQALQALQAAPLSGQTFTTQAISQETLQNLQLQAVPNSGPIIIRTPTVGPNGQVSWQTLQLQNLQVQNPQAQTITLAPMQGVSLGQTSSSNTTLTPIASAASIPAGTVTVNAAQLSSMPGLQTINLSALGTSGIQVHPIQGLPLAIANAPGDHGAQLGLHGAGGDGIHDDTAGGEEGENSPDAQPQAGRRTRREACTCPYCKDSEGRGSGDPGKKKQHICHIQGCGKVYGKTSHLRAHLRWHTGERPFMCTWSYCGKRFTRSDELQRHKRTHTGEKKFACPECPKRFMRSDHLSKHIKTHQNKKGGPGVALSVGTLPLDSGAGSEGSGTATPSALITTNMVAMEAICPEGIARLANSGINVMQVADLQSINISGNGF
Chain of X-box-binding protein 1 (Homo sapiens) (P17861 whole entry, looked up, the tested form may be a part): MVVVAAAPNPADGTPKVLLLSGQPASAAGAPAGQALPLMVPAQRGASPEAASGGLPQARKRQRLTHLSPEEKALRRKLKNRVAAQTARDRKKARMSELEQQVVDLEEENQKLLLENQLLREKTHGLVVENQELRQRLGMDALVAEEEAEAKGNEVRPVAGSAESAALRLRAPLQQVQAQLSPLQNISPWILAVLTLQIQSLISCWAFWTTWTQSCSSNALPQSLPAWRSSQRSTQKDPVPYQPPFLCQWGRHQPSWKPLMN
Chain of Estrogen receptor (Homo sapiens) (P03372 whole entry, looked up, the tested form may be a part): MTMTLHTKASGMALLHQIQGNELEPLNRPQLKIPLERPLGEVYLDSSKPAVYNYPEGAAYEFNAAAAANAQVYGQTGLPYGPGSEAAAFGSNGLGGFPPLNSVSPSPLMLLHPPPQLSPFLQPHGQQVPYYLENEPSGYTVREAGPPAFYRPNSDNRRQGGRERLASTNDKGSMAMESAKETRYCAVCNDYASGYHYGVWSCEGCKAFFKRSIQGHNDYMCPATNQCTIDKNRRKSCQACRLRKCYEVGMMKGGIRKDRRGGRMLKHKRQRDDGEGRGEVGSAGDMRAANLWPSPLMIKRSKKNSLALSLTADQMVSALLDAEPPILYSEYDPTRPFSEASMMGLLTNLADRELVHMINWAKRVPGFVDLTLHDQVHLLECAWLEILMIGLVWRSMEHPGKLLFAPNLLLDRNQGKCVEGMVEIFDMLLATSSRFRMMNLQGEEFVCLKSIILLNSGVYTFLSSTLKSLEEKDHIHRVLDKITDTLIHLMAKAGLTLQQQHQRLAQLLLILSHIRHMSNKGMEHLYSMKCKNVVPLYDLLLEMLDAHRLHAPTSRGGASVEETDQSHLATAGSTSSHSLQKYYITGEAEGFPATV
Chain of Signal transducer and activator of transcription 3 (Homo sapiens) (P40763 whole entry, looked up): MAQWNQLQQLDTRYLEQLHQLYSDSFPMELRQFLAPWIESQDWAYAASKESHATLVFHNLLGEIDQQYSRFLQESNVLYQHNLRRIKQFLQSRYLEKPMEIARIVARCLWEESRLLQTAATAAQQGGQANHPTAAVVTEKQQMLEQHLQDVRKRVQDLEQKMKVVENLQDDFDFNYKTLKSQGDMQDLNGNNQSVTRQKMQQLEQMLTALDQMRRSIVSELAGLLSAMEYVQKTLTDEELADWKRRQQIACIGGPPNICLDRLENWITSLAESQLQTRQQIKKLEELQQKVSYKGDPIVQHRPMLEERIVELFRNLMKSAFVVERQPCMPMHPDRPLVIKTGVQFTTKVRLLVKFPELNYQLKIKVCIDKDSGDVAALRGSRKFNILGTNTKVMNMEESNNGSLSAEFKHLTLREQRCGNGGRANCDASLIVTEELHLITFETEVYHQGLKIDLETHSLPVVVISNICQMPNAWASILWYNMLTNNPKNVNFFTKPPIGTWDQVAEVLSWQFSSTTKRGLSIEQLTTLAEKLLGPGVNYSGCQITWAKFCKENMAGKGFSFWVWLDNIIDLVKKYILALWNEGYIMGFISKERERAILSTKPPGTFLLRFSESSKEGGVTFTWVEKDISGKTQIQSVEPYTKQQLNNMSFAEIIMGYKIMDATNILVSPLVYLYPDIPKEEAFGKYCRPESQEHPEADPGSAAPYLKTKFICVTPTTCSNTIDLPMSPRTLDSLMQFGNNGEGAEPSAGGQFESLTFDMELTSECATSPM
Chain of Nuclear receptor subfamily 1 group I member 3 (Homo sapiens) (Q14994 whole entry, looked up, the tested form may be a part): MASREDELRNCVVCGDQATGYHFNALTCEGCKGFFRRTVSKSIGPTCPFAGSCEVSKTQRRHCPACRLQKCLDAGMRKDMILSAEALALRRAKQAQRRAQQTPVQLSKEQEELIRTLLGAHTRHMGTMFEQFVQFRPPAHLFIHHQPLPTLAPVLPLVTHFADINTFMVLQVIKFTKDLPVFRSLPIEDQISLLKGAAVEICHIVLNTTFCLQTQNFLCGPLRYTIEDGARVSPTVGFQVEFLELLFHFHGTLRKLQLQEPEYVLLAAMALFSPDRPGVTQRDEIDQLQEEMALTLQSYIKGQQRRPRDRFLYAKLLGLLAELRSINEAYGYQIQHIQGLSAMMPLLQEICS
Chain of Estrogen-related receptor gamma (Homo sapiens) (P62508 whole entry, looked up, the tested form may be a part): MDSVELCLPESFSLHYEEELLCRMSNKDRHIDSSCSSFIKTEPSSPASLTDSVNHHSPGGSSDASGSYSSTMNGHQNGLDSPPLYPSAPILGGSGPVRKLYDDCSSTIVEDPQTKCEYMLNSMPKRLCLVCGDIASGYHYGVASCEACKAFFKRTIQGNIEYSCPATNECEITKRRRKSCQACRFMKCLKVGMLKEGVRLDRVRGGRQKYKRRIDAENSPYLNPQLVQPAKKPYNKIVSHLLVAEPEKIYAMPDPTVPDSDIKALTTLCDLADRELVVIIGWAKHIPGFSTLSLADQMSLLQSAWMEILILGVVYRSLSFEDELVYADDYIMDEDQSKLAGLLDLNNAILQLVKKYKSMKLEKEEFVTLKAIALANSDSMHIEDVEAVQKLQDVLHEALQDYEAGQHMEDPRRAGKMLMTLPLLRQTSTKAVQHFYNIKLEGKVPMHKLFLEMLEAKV
Chain of Steroid hormone receptor ERR1 (Homo sapiens) (P11474 whole entry, looked up, the tested form may be a part): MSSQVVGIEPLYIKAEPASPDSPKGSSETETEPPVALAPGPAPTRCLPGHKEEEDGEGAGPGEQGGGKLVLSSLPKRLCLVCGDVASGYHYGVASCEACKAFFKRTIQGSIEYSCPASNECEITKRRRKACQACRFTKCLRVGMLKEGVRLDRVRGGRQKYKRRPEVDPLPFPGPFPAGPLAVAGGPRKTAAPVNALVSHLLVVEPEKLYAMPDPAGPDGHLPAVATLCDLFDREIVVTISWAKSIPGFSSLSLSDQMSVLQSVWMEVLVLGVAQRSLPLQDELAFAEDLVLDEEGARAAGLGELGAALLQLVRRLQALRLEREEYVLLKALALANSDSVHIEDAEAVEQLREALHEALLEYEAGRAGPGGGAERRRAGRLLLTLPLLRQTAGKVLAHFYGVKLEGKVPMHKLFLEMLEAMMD

Consider `c1ccc(C[n+]2cccc3ccccc32)cc1`, for which the compound was classed as inactive in assay [1], in [2], in assay [3], in [4], in assay [5] and in assay [6]. For the same compound, the outcome in assay [7], in assay [8], in assay [9], in [10], in assay [11] and in assay [12] was inactive. In addition, the call in [13], in assay [14], in assay [15], in assay [16], in [17] and in [18] was inactive.

A word on the AC50: it is the concentration giving half of the maximal activity seen. On to `CCCCCc1ccc(N)cc1`, for which the result in [1], in [2], in [3], in assay [4], in [5] and in [6] was inactive. For the same compound, the outcome in [7], in [8], in [9], in assay [11], in [12] and in [13] was inactive. Further, the outcome in assay [19], in assay [16], in [17] and in [20] was inactive. Besides, the AC50 in [2] is 72.9 µM (active) and 27.4 µM (active) and 21.2 µM (active); in [14], 12.2 µM (active) [middle of 4 runs].

For `CCOC(=O)O[C@H](C)OC(=O)c1ccc2c(c1)cc(C(=O)NC1CCN(C(C)C)CC1)n2Cc1cc(-c2ccc(Cl)s2)on1`, the compound was called inactive in assay [1], in assay [2], in assay [3], in assay [4], in assay [5] and in assay [8]. For the same compound, the result in assay [9], in assay [10], in [11], in assay [12], in assay [13] and in [14] was inactive. For the same compound, the compound was called inactive in [20]. For the same compound, the AC50 in [6] is 60 µM (active); in assay [7], 33 µM (active).

Regarding `NCc1cccc(C2CCN(C(=O)c3ccc(C#Cc4ccccc4F)o3)CC2)c1`, the AC50 in assay [1] is 16.4 µM (active); in [3], 2.77 µM (active); in [4], 6.79 µM (active); in assay [7], 8 µM (active); in assay [9], 16.1 µM (active); in assay [10], 17 µM (active). Further, the values for the AC50 in [13] and in assay [14] were 14.3 µM (active) and 9.53 µM (active), respectively. Also, the result in assay [2], in [5], in assay [6], in [8], in assay [11] and in assay [12] was inactive.
